# Source: the supplement of paper PMC12067926
# Values without a mark were called inactive.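 The calls were made as follows: active = growth AUC significantly below the DMSO wells by Dunnett test; inactive = the rest.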
# Tests used:
# Test in all cases: relative growth (AUC of 72 h growth curve relative to DMSO control, dAUC) (ratio); higher = more growth (less inhibition), active = hit call of the paper
# Conditions in all cases: 20 µM
# [1] = system: Aeromonas 1 (Aeromonas sp. AE235)
# Procedure, shortened: (§1)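 Each chemical was tested at 20 µM (1% DMSO) in 96-well plates seeded with a 1:100 dilution of cultures grown to carrying capacity in Luria–Bertani medium. These were isolates from Icelandic stream sediments and Silwood Park soil, as well as whole sediment communities. A plate reader took A600 readings hourly over 72 h, and three biological replicates were averaged. Relative growth (dAUC) is the spline-integrated area under the growth curve relative to the mean of the DMSO controls.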
# [2] = system: Aeromonas 2 (Aeromonas sobria)
# Procedure, shortened: as §1
# [3] = system: Aeromonas 3 (Aeromonas popoffii)
# Procedure, shortened: as §1
# [4] = system: Argrobacterium 1 (Agrobacterium sp.)
# Procedure, shortened: as §1
# [5] = system: Arthrobacter 1 (Arthrobacter humicola)
# Procedure, shortened: as §1
# [6] = system: Arthrobacter 2 (Arthrobacter humicola)
# Procedure, shortened: as §1
# [7] = system: Arthrobacter 3 (Arthrobacter sp.)
# Procedure, shortened: as §1
# Community 10 = system: Community 10
# Procedure, shortened: as §1
# Community 4 = system: Community 4
# Procedure, shortened: as §1
# Community 6 = system: Community 6
# Procedure, shortened: as §1
# Community 7 = system: Community 7
# Procedure, shortened: as §1
# Community 8 = system: Community 8
# Procedure, shortened: as §1
# Community 9 = system: Community 9
# Procedure, shortened: as §1
# [8] = system: Flavobacterium 1 (Flavobacterium glaciei)
# Procedure, shortened: as §1
# [9] = system: Flavobacterium 2 (Flavobacterium succinicans)
# Procedure, shortened: as §1
# [10] = system: Hymenobacter 1 (Hymenobacter glaciei)
# Procedure, shortened: as §1
# [11] = system: Microbacterium 1 (Microbacterium arborescens)
# Procedure, shortened: as §1
# [12] = system: Neobacillus 1 (Neobacillus soli)
# Procedure, shortened: as §1
# [13] = system: Oryzobacter 1 (Oryzobacter terrae)
# Procedure, shortened: as §1
# [14] = system: Paenibacillus 1 (Paenibacillus castaneae)
# Procedure, shortened: as §1
SMILES,relative growth [1],relative growth [2],relative growth [3],relative growth [4],relative growth [5],relative growth [6],relative growth [7],relative growth (Community 10),relative growth (Community 4),relative growth (Community 6),relative growth (Community 7),relative growth (Community 8),relative growth (Community 9),relative growth [8],relative growth [9],relative growth [10],relative growth [11],relative growth [12],relative growth [13],relative growth [14]
OC(Cn1cncn1)(c1ccc(F)cc1)c1ccccc1F (stereo not given),0.996,1.04,1.01,1.02,0.835,1.11,1.04,1.09,1.08,1.07,0.819,1.04,1.08,1.12,1.07,1.13,0.996,1.08,1.05,1.05
O=[N+]([O-])c1cc(C(F)(F)F)c(Cl)c([N+](=O)[O-])c1Nc1ncc(C(F)(F)F)cc1Cl,1.04,0.00203 (active),0.00448 (active),0.0123 (active),0.035 (active),0.0116 (active),0.0138 (active),0.534 (active),0.614 (active),0.498 (active),0.794,0.921,0.34 (active),0.0154 (active),0.00437 (active),0.0968 (active),0.928,0.169 (active),0.00855 (active),0.00404 (active)
CCCCCCCCCCCCNC(=N)N,0.94,0.928,0.97,0.233 (active),0.0065 (active),0.00389 (active),0.0063 (active),0.505 (active),0.501 (active),0.407 (active),0.993,0.788,0.294 (active),0.00294 (active),0.832,0.00418 (active),0.881,0.98,0.00315 (active),0.893
N#Cc1sc2c(=O)c3ccccc3c(=O)c=2sc1C#N,0.852,0.905,1.07,1.09,0.649 (active),0.193 (active),0.557 (active),1.16,1.12,1.12,1.06,1.06,1.09,0.359 (active),1.05,0.709,0.965,1,0.898,0.928
CCOCn1c(-c2ccc(Cl)cc2)c(C#N)c(Br)c1C(F)(F)F,0.988,0.989,1.01,0.978,1.14,0.829,0.987,0.934,1.07,0.99,1.06,1.05,1.03,1.03,0.988,0.993,0.996,0.979,1,0.978
O=C1c2ccccc2C(=O)N1SC(Cl)(Cl)Cl,1.04,0.951,0.992,1.04,1.04,0.994,1.1,0.818,0.962,0.721,0.943,0.913,1.01,1.05,0.983,1.11,1.02,1.07,0.988,1.02
Cc1cc(C2CC2)nc(Nc2ccccc2)n1,1.01,0.948,1.05,0.93,0.989,0.898,0.542 (active),0.995,0.978,1,0.89,1.05,0.939,0.951,0.86,1.1,1.05,0.946,1.04,0.619 (active)
CO/C=C(/C(=O)OC)c1ccccc1Oc1cc(Oc2ccccc2C#N)ncn1,0.938,0.929,0.947,1.02,0.985,1,1.08,0.868,1.1,0.903,0.834,1.03,1.04,1.09,0.99,1.03,0.975,1.01,1.13,1.01
O=C1C2CC=CCC2C(=O)N1SC(Cl)(Cl)Cl (stereo not given),0.905,1.01,0.983,0.74 (active),0.95,0.769,0.919,0.58,0.671,0.614 (active),0.95,0.794,0.473 (active),0.948,0.9,0.968,1,0.917,0.991,1.06
CCOP(=S)(OCC)Oc1cc(C)nc(C(C)C)n1,0.987,0.964,0.98,1.16,0.981,0.834,0.888,0.743,0.904,0.958,1.1,0.976,0.912,0.913,0.909,0.975,0.969,0.943,1.09,0.922
COc1cc(C)c(C(=O)c2c(OC)ccc(Br)c2C)c(OC)c1OC,1.07,1.03,1.1,1.04,1.15,0.768,0.949,0.986,1.1,1.05,0.987,1.08,1.12,0.992,1.02,1.16,1.03,1.06,1.07,0.965
CCOCN(C(=O)CCl)c1c(C)cccc1CC,0.953,0.938,0.964,1.02,0.999,0.858,1.02,0.858,0.952,0.921,0.976,1.02,1.06,1.05,0.946,0.969,1.06,0.667 (active),1.04,0.928
CCCCC(C#N)(Cn1cncn1)c1ccc(Cl)cc1 (stereo not given),0.946,0.901,0.979,1.07,0.975,0.849,0.841,0.956,0.921,0.931,0.991,0.904,0.937,0.856,0.885,0.912,0.925,0.942,1.12,0.97
CCOc1cc(Oc2ccc(C(F)(F)F)cc2Cl)ccc1[N+](=O)[O-],0.962,0.975,0.966,1.01,1.02,0.848,1.01,0.824,0.905,0.907,0.968,1.04,0.975,1.05,0.971,1.03,1.07,1.01,1.03,0.735 (active)
CCCC(Cn1cncn1)c1ccc(Cl)cc1Cl (stereo not given),0.932,0.996,1.01,1.15,1,1.02,0.987,0.973,1.11,1.06,0.902,1.09,1.12,1.07,0.966,0.877,0.99,1.09,1.05,1.06
CC(Oc1ccc(Oc2nc3ccc(Cl)cc3o2)cc1)C(=O)O (stereo not given),1.02,1.01,1.04,1.01,1.08,0.93,1.01,1.15,0.991,1.07,1.01,1.01,1.07,0.971,1.09,1.05,0.986,1.05,0.998,1.11
